Whole data set: some 8,300 sequences, median “log2 fold change of degron read counts, EGFP-low vs EGFP+ sorted cells (limma voom), compound-induced degradation” near -1.1, cut for the highest 2% near 3.2. This is one part of a sample in which the highest values are shown more often than they occur.
Molecular target: T1, CRBN, Q96SW2
T1 chain: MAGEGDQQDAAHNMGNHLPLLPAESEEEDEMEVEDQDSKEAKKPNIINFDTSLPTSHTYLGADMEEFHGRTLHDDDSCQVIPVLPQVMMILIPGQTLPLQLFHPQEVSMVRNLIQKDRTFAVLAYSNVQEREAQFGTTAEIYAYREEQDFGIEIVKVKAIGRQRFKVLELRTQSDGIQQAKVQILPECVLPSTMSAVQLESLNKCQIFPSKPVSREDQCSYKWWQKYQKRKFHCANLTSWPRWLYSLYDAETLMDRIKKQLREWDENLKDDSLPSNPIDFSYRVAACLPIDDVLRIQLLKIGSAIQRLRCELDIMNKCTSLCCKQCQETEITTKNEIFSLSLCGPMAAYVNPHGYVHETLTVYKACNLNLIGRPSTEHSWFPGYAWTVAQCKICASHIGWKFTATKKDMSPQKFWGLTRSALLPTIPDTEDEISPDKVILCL
Test: log2 fold change of degron read counts, EGFP-low vs EGFP+ sorted cells (limma voom), compound-induced degradation; higher = more compound-induced degradation of the degron-EGFP fusion; degrons are variants of IKZF1/3 zinc finger 2; compound dose not given here
Conditions: Jurkat, 18 h

[1] = compound: compound 19 (5-tert-butyl-thalidomide)
[2] = compound: compound 22 (5-morpholino-thalidomide)
[3] = compound: compound 33 (diphenyl IMiD analogue)
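Note: pooled lentiviral library of zinc finger degron-EGFP fusions in mCherry-positive Jurkat cells, FACS-sorted after compound exposure, with degron abundance counted by next-generation sequencing.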

Sequence	log2 fold change of degron read counts [1]	log2 fold change of degron read counts [2]	log2 fold change of degron read counts [3]	log2 fold change of degron read counts (compound: thalidomide)
FGCDQCGAWFTQKGNLLRHIKL [46F_47G_49D_50Q_52G_53A_54W_55F_67L_, Q9UKT9]	-2.44	-2.82	-1.38	-2.3
FMCEICGHQFTQKGNLLRHIKL [46F_47M_49E_50I_52G_53H_54Q_55F_67L_, Q9UKT9]	-3.75	-3.29	-1.95	-1.87
FCCNQCGRVFTQKGNLLRHIKL [46F_47C_49N_50Q_52G_53R_54V_55F_67L_, Q9UKT9]	-2.29	-2.57	-2.1	-2.12
FLCNQCGRCFTQKGNLLRHIKL [46F_47L_49N_50Q_52G_53R_54C_55F_67L_, Q9UKT9]	-1.41	-1.61	-3.08	-2.11
FVCPQCGAIFTQKGNLLRHIKL [46F_47V_49P_50Q_52G_53A_54I_55F_67L_, Q9UKT9]	-2.01	-1.63	-0.464	-0.946
FYCPICGASFTQKGNLLRHIKL [46F_47Y_49P_50I_52G_53A_54S_55F_67L_, Q9UKT9]	3.25	3.43	2.54	1.24
FLCPICGASFTQKGNLLRHIKL [46F_47L_49P_50I_52G_53A_54S_55F_67L_, Q9UKT9]	1.51	0.569	1.64	1.57
FKCPICGASFTQKGNLLRHIKL [46F_47K_49P_50I_52G_53A_54S_55F_67L_, Q9UKT9]	1.49	-0.57	-1.45	0.422
FECDICGASFTQKGNLLRHIKL [46F_47E_49D_50I_52G_53A_54S_55F_67L_, Q9UKT9]	0.774	-2.24	-0.436	-0.0103
FCCDICGASFTQKGNLLRHIKL [46F_47C_49D_50I_52G_53A_54S_55F_67L_, Q9UKT9]	2.32	1.84	0.871	0.402
FDCPICGASFTQKGNLLRHIKL [46F_47D_49P_50I_52G_53A_54S_55F_67L_, Q9UKT9]	3.04	1.06	1.22	1.9
FWCDICGASFTQKGNLLRHIKL [46F_47W_49D_50I_52G_53A_54S_55F_67L_, Q9UKT9]	3.28	3.69	1.52	-0.347
FWCPICGASFTQKGNLLRHIKL [46F_47W_49P_50I_52G_53A_54S_55F_67L_, Q9UKT9]	3.29	3.64	2.28	1.35
FNCPICGASFTQKGNLLRHIKL [46F_47N_49P_50I_52G_53A_54S_55F_67L_, Q9UKT9]	2.84	1.58	1.33	0.876
FQCDICGASFTQKGNLLRHIKL [46F_47Q_49D_50I_52G_53A_54S_55F_67L_, Q9UKT9]	1.07	1.92	1.15	2.99
FQCPICGASFTQKGNLLRHIKL [46F_47Q_49P_50I_52G_53A_54S_55F_67L_, Q9UKT9]	2.55	2.88	2.76	3.79
FACNQCGHQFTQKGNLLRHIKL [46F_47A_49N_50Q_52G_53H_54Q_55F_67L_, Q9UKT9]	-2.48	-3.06	-3.27	-2.92
FRCNVCGAQFTQKGNLLRHIKL [46F_47R_49N_50V_52G_53A_54Q_55F_67L_, Q9UKT9]	-1.54	-1.19	-0.656	-0.561

Reference: the supplement of paper PMC12645437, “Orthogonal IMiD-Degron Pairs Induce Selective Protein Degradation in Cells” (ACS Chemical Biology, 2025)
